Laboratory results as given in PubChem BioAssay (Tox21).
Results filed as inconclusive are left out. Active and inactive are the calls of the source. Unless noted, the call rests on the fitted dose curve.

Assays:
[1] = Nuclear factor erythroid 2-related factor 2/antioxidant responsive element (Nrf2/ARE) small molecule agonists: qHTS cell viability counter screen in human keratinocytes (AID 1919968; active means well fitted curve in the direction sought with a large enough effect in the repeat runs; an effect the other way counts as inactive or inconclusive; further: nearly all actives have a fitted effect of over 55% in size)
How it was run: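 After a 5 h attachment period, ARE-reporter keratinocytes were dosed with compounds in DMSO and then cultured 23 h at 37 C. Cell viability came from CellTiter-Fluor signal read after a further 1 h.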

[2] = Nuclear factor erythroid 2-related factor 2/antioxidant responsive element (Nrf2/ARE) small molecule agonists: luciferase reporter gene qHTS assay in human keratinocytes (AID 1919969); further: nearly all actives have a fitted effect of over 35% in size; further: potency means the concentration at half of the fitted maximal effect
[3] = target: Gonadotropin-releasing hormone receptor (Homo sapiens) (UniProt P30968); assay: Human gonadotropin-releasing hormone receptor (GnRHR) small molecule agonists, calcium flux assay in GnRHR-HEK293 cells (AID 1920063); further: nearly all actives have a fitted effect of over 35% in size
How it was run: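 We seeded human GnRHR-expressing HEK293 cells for 18 hours, loaded them with calcium dye for an hour at 37 C, added test compounds, and recorded fluorescence intensity kinetically for three minutes.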

[4] = target: KiSS-1 receptor (Homo sapiens) (UniProt Q969F8); assay: Human kisspeptin (KISS1R) small molecule agonists, calcium flux assay in KISS1R-HEK293 cells (AID 1920064; active means well fitted curve in the direction sought with a large enough effect in the repeat runs; an effect the other way counts as inactive or inconclusive)
How it was run: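 Kinetic calcium assay, 1 s sampling over 3 min at Ex/Em 480/540, in HEK293 cells engineered with human KISS1R; compounds delivered in DMSO after 1 h dye loading.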

[5] = G protein-coupled receptor (GPCR) small molecule agonists, calcium flux assay: HEK293 wild type cell line counter screen (AID 1920065)
How it was run: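 Calcium-sensitive dye, loaded 1 h at 37 C into cells cultured 18 h, reports compound-evoked calcium release as fluorescence (Ex/Em 480/540), measured over 3 min. Agonist mode; 15-point titrations, triplicate.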

[6] = p53 small molecule agonists, cell-based qHTS assay with human liver microsomes (AID 1963577);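 further: p53 response element beta-lactamase reporter cells with liver microsomes plus NADPH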
How it was run: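 p53RE-bla cells; 5 h settle, 37 C/5% CO2; cpd + HLM 0.5 mg/mL + NADPH 0.5 mg/mL (final); 16 h 37 C; LiveBLAzer 2 h RT dark; fluorescence readout.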

[7] = p53 small molecule agonists, cell-based qHTS assay with rat liver microsomes (AID 1963578)
How it was run: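 Rat liver microsome activation: microsomes 0.5 mg/mL, NADPH 0.5 mg/mL final; p53RE-bla cells, 16 h 37 C; LiveBLAzer readout, 2 h RT dark.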

[8] = p53 small molecule agonists, cell-based qHTS assay with human liver microsomes: qHTS cell viability counter screen (AID 1963579); further: nearly all actives have a fitted effect of over 45% in size
How it was run: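 Luminescent CellTiter-Glo read-out, 30 min at room temperature, gauged cytotoxicity in p53RE-bla cells exposed 16 h at 37 C to DMSO-dissolved compounds with metabolic activation by human liver microsomes and NADPH, each 0.5 mg/mL final.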

[9] = p53 small molecule agonists, cell-based qHTS assay (AID 1963582; active means well fitted activation curve with a large enough effect in the signal ratio in the repeat runs, not every such curve was filed as active; the % refers to the signal ratio)
How it was run: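 In this cell-based concentration-response screen, a p53 response element drives beta-lactamase; cells received DMSO-borne compounds after 5 h culture and were incubated a further 16 h before FRET substrate development.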

[10] = target: 5-hydroxytryptamine receptor 2A (Homo sapiens) (UniProt P28223); assay: 5-hydroxytryptamine receptor 2A (HTR2A) small molecule antagonists, cell-based qHTS assay (AID 1963586); further: nearly all actives have a fitted effect of over 45% in size
How it was run: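 Antagonist-mode intracellular calcium assay: DOI (4 nM) added after 5 min compound pre-incubation at room temperature to dye-loaded HTR2A-CHO cells. Fluorescence followed for 3 min, sampled every second.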

[11] = target: 5-hydroxytryptamine receptor 2A (Homo sapiens) (UniProt P28223); assay: 5-hydroxytryptamine receptor 2A (HTR2A) small molecule agonists, cell-based qHTS assay (AID 1963587); further: nearly all actives have a fitted effect of over 30% in size
How it was run: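 HTR2A-CHO cells, plated 18 h at 37 C/5% CO2, dye-loaded 1 h at 37 C; compounds in DMSO added by pin tool (agonist mode). Intracellular calcium flux read as kinetic fluorescence on FDSS over 2 min at 1 s intervals.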

[12] = target: Muscarinic acetylcholine receptor M1 (Homo sapiens) (UniProt P11229); assay: Cholinergic receptor muscarinic 1 (CHRM1) small molecule antagonists, cell-based qHTS assay (AID 1963588); further: nearly all actives have a fitted effect of over 40% in size; further: potency means the concentration at half of the fitted maximal effect
How it was run: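 CHRM1-CHO calcium-flux assay, antagonist mode. Cells were seeded 18 h, dye-loaded 1 h at 37 C and given compound for 5 min at RT, then acetylcholine was added at 50nM. FDSS fluorescence was read 3 min; 15 concentrations, three runs.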

[13] = target: Muscarinic acetylcholine receptor M1 (Homo sapiens) (UniProt P11229); assay: Cholinergic receptor muscarinic 1 (CHRM1) small molecule agonists, cell-based qHTS assay (AID 1963589); further: nearly all actives have a fitted effect of over 35% in size
How it was run: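 Measures agonist-induced intracellular calcium rise. Stable human CHRM1 CHO line, 1 h dye load at 37 C, compounds from DMSO, kinetic fluorescence read.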

[14] = cAMP Responsive Elements (CRE) small molecule agonists, cell-based qHTS assay (AID 1963590)
How it was run: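 A CRE-responsive beta-lactamase reporter in HEK 293T cells was used. Treatment ran 3 h at 37 C; detection used LiveBLAzer B/G FRET substrate for 2 h at room temperature.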

[15] = cAMP Responsive Elements (CRE) small molecule antagonists, cell-based qHTS assay (AID 1963591; active means well fitted inhibition curve with a large enough effect in the signal ratio in the repeat runs, not every such curve was filed as active; the % refers to the signal ratio)
How it was run: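 HEK293T cells carrying a CRE-driven beta-lactamase reporter receive compound and NKH477 (0.25 uM final) for 3 h. Fluorescence from LiveBLAzer B/G FRET substrate is read after 2 h at room temperature.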

[16] = target: Beta-2 adrenergic receptor (Homo sapiens) (UniProt P07550); assay: Adrenergic beta2 receptor (ADRB2) small molecule antagonists, cell-based qHTS assay (AID 1963592); further: series mostly up to about 92 µM; nearly all actives have a fitted effect of over 50% in size
How it was run: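 Cells (CHO, stable ADRB2 overexpression) incubated 18-20hr at 37C; compounds added from DMSO; agonist mix (1nM isoproterenol, 100uM IBMX, 25uM Ro-20-1724) added; 0.5hr RT; d2-cAMP and anti-cAMP-cryptate added; 1hr RT; 665/615 nm read.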

[17] = target: Beta-2 adrenergic receptor (Homo sapiens) (UniProt P07550); assay: Adrenergic beta2 receptor (ADRB2) small molecule agonists, cell-based qHTS assay (AID 1963593);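 further: CHO cells stably overexpressing human ADRB2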
How it was run: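 CHO cells stably over-expressing ADRB2 were plated overnight at 37C, then dosed with compounds plus a stimulation mix containing 100uM IBMX and 25uM Ro-20-1724 for 0.5hr at room temperature. cAMP was measured by HTRF competition, 1hr.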

[18] = target: D(2) dopamine receptor (Homo sapiens) (UniProt P14416); assay: Dopamine D2 receptor (DRD2) small molecule agonists, cell-based qHTS assay (AID 1963594); further: nearly all actives have a fitted effect of over 35% in size
How it was run: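 HEK293 cells stably expressing DRD2 were cultured 24 h at 37 C, then given Ro20-1724 (0.1 mM final) and compounds for 10 min at room temperature. NKH477 (200nM) was then added for 30 min. cAMP was read by HTRF.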

[19] = target: D(2) dopamine receptor (Homo sapiens) (UniProt P14416); assay: Dopamine D2 receptor (DRD2) small molecule antagonists, cell-based qHTS assay (AID 1963595; active means well fitted inhibition curve with a large enough effect in the signal ratio in the repeat runs, with a control signal flat; the % refers to the signal ratio)
How it was run: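 Antagonism was scored as restored cAMP in HEK293-DRD2 cells. These cells were stimulated with 200 nM NKH477 and 12 nM quinpirole for 30 min at room temperature, in the presence of 0.1 mM Ro20-1724.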

[20] = p53 small molecule agonists, cell-based qHTS assay with rat liver microsomes: qHTS cell viability counter screen (AID 1963580); further: nearly all actives have a fitted effect of over 45% in size
How it was run: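 p53RE-bla HCT-116 cells (4,000/well) rested 5 h at 37 C, then given Tox21 compounds in DMSO with rat liver microsomes (0.5 mg/mL final) plus NADPH (0.5 mg/mL final) for 16 h at 37 C. Viability read by CellTiter-Glo luminescence after 30 min at room temperature.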
On the % scale 0 is the no-effect control and ±100 the full control effect.

KiSS-1 receptor (Homo sapiens), sequence (Q969F8 whole entry, looked up): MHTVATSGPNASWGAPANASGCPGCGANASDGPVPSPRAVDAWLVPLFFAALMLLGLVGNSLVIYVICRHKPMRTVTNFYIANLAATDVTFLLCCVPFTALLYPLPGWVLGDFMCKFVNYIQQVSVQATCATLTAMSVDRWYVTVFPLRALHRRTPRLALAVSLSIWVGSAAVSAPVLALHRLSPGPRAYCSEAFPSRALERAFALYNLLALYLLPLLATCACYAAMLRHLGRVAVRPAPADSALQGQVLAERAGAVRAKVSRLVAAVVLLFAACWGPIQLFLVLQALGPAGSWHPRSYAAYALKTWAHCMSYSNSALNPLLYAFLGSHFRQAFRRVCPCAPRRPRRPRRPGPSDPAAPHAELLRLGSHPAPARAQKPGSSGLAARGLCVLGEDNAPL
Muscarinic acetylcholine receptor M1 (Homo sapiens), sequence (P11229 whole entry, looked up): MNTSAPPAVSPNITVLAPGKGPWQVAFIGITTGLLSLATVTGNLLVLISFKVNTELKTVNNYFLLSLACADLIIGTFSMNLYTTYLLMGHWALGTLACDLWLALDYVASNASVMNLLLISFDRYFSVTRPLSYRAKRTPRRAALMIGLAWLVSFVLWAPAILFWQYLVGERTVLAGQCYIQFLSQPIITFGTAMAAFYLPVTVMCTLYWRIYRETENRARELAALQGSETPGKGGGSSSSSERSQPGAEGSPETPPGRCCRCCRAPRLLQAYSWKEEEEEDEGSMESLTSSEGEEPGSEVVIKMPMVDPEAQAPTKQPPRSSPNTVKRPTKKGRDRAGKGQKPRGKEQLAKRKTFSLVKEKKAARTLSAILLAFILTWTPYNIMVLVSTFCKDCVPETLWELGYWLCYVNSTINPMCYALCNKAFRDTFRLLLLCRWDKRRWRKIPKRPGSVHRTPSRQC
Gonadotropin-releasing hormone receptor (Homo sapiens), sequence (P30968 whole entry, looked up): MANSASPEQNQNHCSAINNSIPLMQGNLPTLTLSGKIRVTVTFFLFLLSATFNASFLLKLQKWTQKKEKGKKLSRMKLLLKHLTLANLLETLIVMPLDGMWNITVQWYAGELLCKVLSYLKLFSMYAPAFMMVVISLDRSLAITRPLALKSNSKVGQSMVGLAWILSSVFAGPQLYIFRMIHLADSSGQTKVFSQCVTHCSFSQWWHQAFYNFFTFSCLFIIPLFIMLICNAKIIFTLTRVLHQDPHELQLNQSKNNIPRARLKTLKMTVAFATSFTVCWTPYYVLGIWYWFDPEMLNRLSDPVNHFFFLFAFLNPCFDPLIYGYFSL
Beta-2 adrenergic receptor (Homo sapiens), sequence (P07550 whole entry, looked up): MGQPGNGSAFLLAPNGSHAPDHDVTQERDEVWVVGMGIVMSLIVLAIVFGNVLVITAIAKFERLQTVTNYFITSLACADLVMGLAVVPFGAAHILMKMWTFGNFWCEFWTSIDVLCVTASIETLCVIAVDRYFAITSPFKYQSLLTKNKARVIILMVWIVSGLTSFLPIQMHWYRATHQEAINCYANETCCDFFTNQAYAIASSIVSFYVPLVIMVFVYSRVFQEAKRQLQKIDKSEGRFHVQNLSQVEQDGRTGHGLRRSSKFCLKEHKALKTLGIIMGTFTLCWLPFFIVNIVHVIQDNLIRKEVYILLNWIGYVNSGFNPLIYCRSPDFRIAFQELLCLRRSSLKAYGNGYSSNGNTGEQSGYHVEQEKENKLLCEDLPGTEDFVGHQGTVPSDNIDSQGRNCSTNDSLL
D(2) dopamine receptor (Homo sapiens), sequence (P14416 whole entry, looked up): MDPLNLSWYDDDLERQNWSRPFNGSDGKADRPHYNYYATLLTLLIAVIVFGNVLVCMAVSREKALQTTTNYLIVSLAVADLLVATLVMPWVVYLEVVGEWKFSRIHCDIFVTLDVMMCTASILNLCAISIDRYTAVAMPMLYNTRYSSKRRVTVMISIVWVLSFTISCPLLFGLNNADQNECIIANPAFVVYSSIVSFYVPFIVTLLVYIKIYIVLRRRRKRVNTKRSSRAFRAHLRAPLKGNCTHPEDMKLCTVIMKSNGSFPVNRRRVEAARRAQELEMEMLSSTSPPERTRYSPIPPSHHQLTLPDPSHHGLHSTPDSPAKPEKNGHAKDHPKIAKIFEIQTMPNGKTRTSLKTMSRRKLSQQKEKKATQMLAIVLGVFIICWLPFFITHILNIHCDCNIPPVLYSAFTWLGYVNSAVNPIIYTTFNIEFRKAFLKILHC
5-hydroxytryptamine receptor 2A (Homo sapiens), sequence (P28223 whole entry, looked up): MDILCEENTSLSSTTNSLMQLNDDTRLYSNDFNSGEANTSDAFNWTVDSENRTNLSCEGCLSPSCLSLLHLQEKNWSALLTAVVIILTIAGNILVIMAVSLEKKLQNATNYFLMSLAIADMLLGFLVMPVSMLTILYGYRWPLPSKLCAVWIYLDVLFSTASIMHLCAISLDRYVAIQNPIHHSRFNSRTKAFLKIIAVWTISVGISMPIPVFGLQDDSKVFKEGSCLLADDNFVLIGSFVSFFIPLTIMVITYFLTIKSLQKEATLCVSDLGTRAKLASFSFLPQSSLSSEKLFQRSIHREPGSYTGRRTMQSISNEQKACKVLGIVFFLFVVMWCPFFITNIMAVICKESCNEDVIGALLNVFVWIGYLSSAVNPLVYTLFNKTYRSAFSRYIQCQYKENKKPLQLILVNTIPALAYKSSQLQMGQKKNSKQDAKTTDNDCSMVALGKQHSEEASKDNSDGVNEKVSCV

CNCCS(=O)(=O)O
inactive: Potency [1] | Potency [2] | Potency [3] | Potency [4] | Potency [5] | Potency [6] | Potency [7] | Potency [8] | Potency [9] | Potency [10] | Potency [11] | Potency [12] | Potency [13] | Potency [14] | Potency [15] | Potency [16] | Potency [17] | Potency [18] | Potency [19]

C=CCOc1cc(Cl)ccc1C(=O)NCCN(CC)CC
inactive: Potency [1] | Potency [2] | Potency [3] | Potency [4] | Potency [5] | Potency [6] | Potency [7] | Potency [8] | Potency [20] | Potency [10] | Potency [11] | Potency [13] | Potency [14] | Potency [15] | Potency [16]
active: Potency [12] 4600 nM

O=C(O)c1cc(=O)c2c(OCC(O)COc3cccc4oc(C(=O)O)cc(=O)c34)cccc2o1
inactive: Potency [1] | Potency [2] | Potency [3] | Potency [4] | Potency [5] | Potency [6] | Potency [7] | Potency [8] | Potency [20] | Potency [9] | Potency [14] | Potency [15] | Potency [16] | Potency [17] | Potency [18] | Potency [19]

CCCCCCCCc1ccc(Nc2ccc(CCCCCCCC)cc2)cc1
inactive: Potency [1] | Potency [2] | Potency [3] | Potency [4] | Potency [5] | Potency [6] | Potency [7] | Potency [8] | Potency [9] | Potency [10] | Potency [12] | Potency [13] | Potency [14] | Potency [15] | Potency [16] | Potency [17] | Potency [18] | Potency [19]

CC1=CC[C@@]23C[C@@H]1C(C)(C)[C@@H]2CC[C@H]3C
inactive: Potency [1] | Potency [2] | Potency [3] | Potency [4] | Potency [5] | Potency [6] | Potency [7] | Potency [8] | Potency [9] | Potency [11] | Potency [12] | Potency [13] | Potency [14] | Potency [15] | Potency [16] | Potency [18]

N[C@@H](CSSC[C@H](N)C(=O)O)C(=O)O
active: Potency [2] 376 nM
inactive: activity change, negative = cytotoxicity [1] -0.627% [at 0.349 µM] | activity change [3] 1.59% [at 0.217 µM, active compounds read high] | activation [4] -0.737% [at 0.29 µM] | activation [5] -0.257% [at 0.217 µM] | activation [6] 0.648% [at 0.249 µM] | activation [7] -1.5% [at 0.249 µM] | activity change, negative = cytotoxicity [8] 1.19% [at 0.249 µM] | activation [9] 2.6% [at 0.249 µM] | activity, negative = inhibition [10] -6.07% [at 0.233 µM] | activation [11] 4.74% [at 0.292 µM] | activity, negative = inhibition [12] 11.3% [at 0.232 µM] | activation [13] 1.52% [at 0.29 µM] | activation [14] 0.0077% [at 0.349 µM] | activity change, negative = inhibition [15] -2.16% [at 0.349 µM] | activity change, negative = inhibition [16] 8.85% [at 0.349 µM] | activation [17] -18.9% [at 0.349 µM] | activation [18] -4.71% [at 0.349 µM] | activity change, negative = inhibition [19] 5.54% [at 0.348 µM]

N=C(N)c1ccccc1
inactive: Potency [1] | Potency [2] | Potency [3] | Potency [4] | Potency [5] | Potency [6] | Potency [7] | Potency [8] | Potency [9] | Potency [12] | Potency [13] | Potency [14] | Potency [16] | Potency [17] | Potency [18] | Potency [19]

Cc1cccc2c1ccc1ccccc12
inactive: Potency [1] | Potency [2] | Potency [3] | Potency [4] | Potency [5] | Potency [6] | Potency [7] | Potency [8] | Potency [9] | Potency [10] | Potency [11] | Potency [12] | Potency [13] | Potency [15] | Potency [16] | Potency [18] | Potency [19]
